This is an account of results in PubChem BioAssay (NCI).

Each structure is given as a SMILES string. Compounds without any hit were thinned out: in the full panel of roughly 79,000, 15% have a hit. A number with no mark means an inactive call. Activity calls are given as the source filed them. Rule as the data show it: active = growth inhibition above about 70%; inactive = the rest.

Test [1] is described as follows: NCI Yeast Anticancer Drug Screen. Data for the rad50 strain (AID 155).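 Also: 0% = growth of vehicle-only cultures of the same strain.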 As to conditions: S. cerevisiae rad50 strain growth inhibition; at 50.0 µM; active compounds read high. The method in brief:
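Compounds were tested on a yeast strain with an engineered DNA damage repair alteration; the reported value is growth inhibition normalised to vehicle treatment.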

Test [2] can be described thus: NCI Yeast Anticancer Drug Screen. Data for the mec2-1 strain (AID 157). As to conditions: S. cerevisiae mec2-1 strain, at 50.0 µM, active compounds read high. The gist of the method:
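Each compound was tested on mec2-1 yeast, a strain altered in DNA damage repair or cell cycle control. Growth inhibition is reported relative to vehicle.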

The nature of test [3]: NCI Yeast Anticancer Drug Screen. Data for the sgs1 mgt1 strain (AID 161).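 Also: 0% = growth of cultures given vehicle only.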 As to conditions: S. cerevisiae sgs1 mgt1 strain, at 50.0 µM, active compounds read high. The method in brief:
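Genetically altered yeast, compound exposure, growth inhibition relative to vehicle.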

The nature of test [4]: NCI Yeast Anticancer Drug Screen. Data for the cln2 rad14 strain (AID 165).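 Also: 0% = growth equal to vehicle treated cultures.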 As to conditions: S. cerevisiae cln2 rad14 strain, at 50.0 µM, active compounds read high. The method in brief: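 Test compounds were added to cln2 rad14 yeast cultures; inhibition of growth was then determined by comparison with vehicle treatment.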
The nature of test [5]: NCI Yeast Anticancer Drug Screen. Data for the bub3 strain (AID 167). As to conditions: S. cerevisiae bub3 mutant strain, at 50.0 µM, active compounds read high. The method in brief: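 Growth of a checkpoint-deficient yeast mutant is measured after compound exposure. Values represent inhibition relative to vehicle.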
A short description of test [6]: NCI Yeast Anticancer Drug Screen. Data for the mlh1 rad18 strain (AID 175). As to conditions: S. cerevisiae mlh1 rad18 strain growth inhibition; at 50.0 µM; active compounds read high. The method in brief: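 Inhibition values reflect reduced growth of mutant yeast versus vehicle-treated controls following compound exposure; the mutations affect DNA damage repair.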

Turning to `NC(=O)Nc1nc(-c2ccccc2)no1`, the growth inhibition in test [1] is -16.7%; in test [2], 7.15%; in test [3], -17%; in test [4], -50.6%; in test [5] it was -6.75%; in test [6], -16.1%.

Regarding `Cc1nnnn1-c1ccc([N+](=O)[O-])cc1`, the growth inhibition is 8.45% in test [1]; 8.35% in test [2]; -1.5% in test [3]; -17.6% in test [4]; 0.75% in test [5]; 7.4% in test [6].

Regarding `CCC(C)CCC(C)(O)CC` (centres undefined), the growth inhibition in test [1] was 9.7%; in test [2], -9.9%; in test [3] it was -5.4%; in test [4] it was -43.1%; in test [5] it was 16.2%; in test [6], 1.35%.

`O=CC1CCCO1` (centres undefined): the growth inhibition in test [1] is 21.2%; in test [2], -22.2%; in test [3] it was 15.2%; in test [4], 6.9%; in test [5], 6.45%; in test [6], 22%.

Take `Fc1ccccc1-c1nc2ccccc2s1`: the growth inhibition in test [1] is 45%; in test [2] it was 3.75%; in test [3], 19.3%; in test [4] it was -3.45%; in test [5] it was 6.05%; in test [6], 28.3%.

As to `CC(C)NC(=O)OCc1c(COC(=O)NC(C)C)c(Sc2ccccc2)n2c1CCC2`, the growth inhibition in test [1] is 6.6%; in test [2], -17.1%; in test [3] it was 1.85%; in test [4], -27.6%; in test [5], 9.1%; in test [6], 16.2%.

Consider `CC1CC(=O)NC(=O)C1`, for which the growth inhibition in test [1] is -7.25%; in test [2], -4.1%; in test [3], -18.8%; in test [4], -13%; in test [5], 6.3%; in test [6] it was -22.7%.

In the case of `O=C1CC(C(=O)O)C(C(Cl)(Cl)Cl)O1` (centres undefined), the growth inhibition in test [1] is -18.9%; in test [2] it was -26.4%; in test [3], 1.8%; in test [4], -22.7%; in test [5] it was -6.7%; in test [6] it was -1.2%.

Consider `COc1cc2[nH]c3c(c2cc1OC)CCN[C@@]31CC[C@@]2(CC3c4c(cc(OC)c(O)c42)CCN3C)C[C@@H]1OC` (some centres undefined), for which the growth inhibition is -14.8% in test [1]; -23.9% in test [2]; -37.5% in test [3]; 1% in test [4]; -35% in test [5]; -9.7% in test [6].

As to `COc1cc(OC)cc(C2OC(N)=C(O)C2=O)c1` (centres undefined), the growth inhibition in test [1] was 9.65%; in test [2], 4.25%; in test [3], 13%; in test [4], 14.9%; in test [5] it was 2.35%; in test [6] it was 19.3%.

For `CC(=O)NC(NCCN)(c1ccccc1)c1ccccc1`, the growth inhibition is -9.7% in test [1]; -26.4% in test [2]; -8.1% in test [3]; 11.6% in test [4]; 9.6% in test [5]; -8.45% in test [6].

For `COC(=O)Cc1cccc2c(=O)c(S(=O)(=O)NC(=O)Nc3ccc(Cl)cc3)c(-c3ccccc3)oc12`, the growth inhibition in test [1] is 20.9%; in test [2], 23.1%; in test [3], 31.6%; in test [4] it was 50.4%; in test [5], 35.4%; in test [6], 17.8%.

As for `S=C(Nc1ccccc1)Nc1ccc(NC(=S)Nc2ccccc2)cc1`, the growth inhibition in test [1] was 8.25%; in test [2] it was -0.25%; in test [3], -3.6%; in test [4], -4.95%; in test [5], -8.45%; in test [6], -52.2%.

As to `Cc1c(C)n(C)c(=S)n(C)c1=S`, the growth inhibition in test [1] was 4.95%; in test [2] it was 4.15%; in test [3], 5.8%; in test [4], 31.6%; in test [5], 1.85%; in test [6], 8.65%.

As for `Clc1ccc2c(c1)nnn1nccc21`, the growth inhibition in test [1] was 16.4%; in test [2], 17.6%; in test [3] it was -9.8%; in test [4] it was 10.9%; in test [5], 13.8%; in test [6], 14.8%.

As for `CC(OC(=O)CC(c1ccccc1)N1CCCCC1)c1ccccc1` (centres undefined), the growth inhibition in test [1] was 64.7%; in test [2], 1.3%; in test [3], 41.1%; in test [4], 5.3%; in test [5] it was 57.5%; in test [6], 33.9%.

Consider `CCOc1cc(=O)cc2n(-c3cc(OCC)c(OC)c(OCC)c3)c3ccccc3nc1-2`, for which the growth inhibition in test [1] was 38%; in test [2], 11.7%; in test [3] it was 23.6%; in test [4], 21.9%; in test [5], -1.4%; in test [6], -1.2%.

Take `CN1CCN(c2ccncc2S(=O)(=O)N2CCN(C)CC2)CC1`: the growth inhibition in test [1] is -17.2%; in test [2], -12.7%; in test [3], 1.2%; in test [4], -15.4%; in test [5], -11.4%; in test [6], -2.5%.

Turning to `CC1=CC(O)C(Br)C(C)(C)C12CCC(C)(Cl)C(Br)C2` (centres undefined), the growth inhibition is 90.1% (active) in test [1]; 91% (active) in test [2]; 89.8% (active) in test [3]; 81.8% (active) in test [4]; 89.9% (active) in test [5]; 89.3% (active) in test [6].

Regarding `Cc1cc(=O)c2cc(-c3ccccc3)ccc2[nH]1`, the growth inhibition in test [1] is -1%; in test [2], 4.4%; in test [3], -13.4%; in test [4], 0.05%; in test [5] it was -1.5%; in test [6], 2%.

In the case of `NC(=S)N/N=C/c1ccc(OC(=O)Cc2ccccc2)cn1`, the growth inhibition in test [1] was 19.7%; in test [2], -6.6%; in test [3], 10.1%; in test [4], 7.1%; in test [5], 4.55%; in test [6], 16.4%.

For `CCCCCCC(c1c(O)cc(C)[nH]c1=O)c1c(O)cc(C)[nH]c1=O`, the growth inhibition is -6.55% in test [1]; -8.5% in test [2]; 9.55% in test [3]; -8.4% in test [4]; -12.8% in test [5]; -11.9% in test [6].

Regarding `Cc1cccc(-n2c(N)cc(=O)[nH]c2=S)n1`, the growth inhibition is -11.5% in test [1]; -2.2% in test [2]; -7.8% in test [3]; -38.4% in test [4]; -10.1% in test [5]; -4.15% in test [6].

As to `O=CN(Cc1cnccn1)Cc1cnccn1`, the growth inhibition in test [1] is -2.8%; in test [2], 7.3%; in test [3], -6.75%; in test [4], -33.1%; in test [5], 7%; in test [6], -14.2%.

`CCCCCNC(=O)c1ccc(C)cc1`: the growth inhibition is 2.5% in test [1]; -4.15% in test [2]; 1.05% in test [3]; -12.6% in test [4]; -10.8% in test [5]; -70% in test [6].

For the compound `OCC[N+]12CCCN1CCC2`, the growth inhibition in test [1] was -15.4%; in test [2] it was -27%; in test [3], -21.4%; in test [4], -12.9%; in test [5], -15.3%; in test [6], -30.4%.

For `CC12CCC(c3cn[nH]c31)C2(C)C` (centres undefined), the growth inhibition in test [1] was 16.1%; in test [2], 20.8%; in test [3] it was 19.9%; in test [4] it was -6.6%; in test [5], -0.35%; in test [6], 0.7%.

`CC1/C(=N\Nc2ccc([N+](=O)[O-])cc2[N+](=O)[O-])CCC2C1(C)CCC1C2(C)CCC2(C)C3CC(C)(C)CCC3(C)CCC12C` (centres undefined): the growth inhibition in test [1] was -5.8%; in test [2], -9.1%; in test [3], 9.8%; in test [4] it was -16.6%; in test [5] it was 13.2%; in test [6] it was 6.25%.

As for `CC(=O)Oc1ccc2c(OC(C)=O)c(C)cc(OC(C)=O)c2c1`, the growth inhibition in test [1] is 26.3%; in test [2], 5.6%; in test [3] it was 20.9%; in test [4] it was 3.8%; in test [5] it was 19.1%; in test [6] it was 24.4%.

Turning to `CCCCOC(=O)c1ccc(Cl)c(Cl)c1`, the growth inhibition in test [1] is -1.7%; in test [2] it was -3.2%; in test [3], -14.9%; in test [4], -32.9%; in test [5], 3%; in test [6], 7.45%.

As for `N=c1ccn(CC(O)COc2ccccc2)cc1` (centres undefined), the growth inhibition is -11.8% in test [1]; -13.8% in test [2]; -5.95% in test [3]; 10.6% in test [4]; 2.75% in test [5]; 9.55% in test [6].

As to `ClC1CC/C=C\CC/C=C/CCC1Cl` (centres undefined), the growth inhibition was 55.7% in test [1]; 48.1% in test [2]; 22.1% in test [3]; 32% in test [4]; 29.2% in test [5]; 41.3% in test [6].

Take `CCOC(=O)C(Cc1ccccc1Cl)(NC(C)=O)C(=O)OCC`: the growth inhibition in test [1] was 2.1%; in test [2] it was -7.95%; in test [3], -0.35%; in test [4], -10.2%; in test [5], 11.8%; in test [6], -20.1%.

Turning to `NNC(N)=Nc1cccc2ccccc12`, the growth inhibition in test [1] was -2.9%; in test [2], -7.5%; in test [3], 0.35%; in test [4], 15.7%; in test [5] it was 11.4%; in test [6], -18.6%.

With `Cc1ncc([N+](=O)[O-])n1CCNC(=O)CCC(=O)NCCCn1ccnc1[N+](=O)[O-]`, the growth inhibition in test [1] was -16.1%; in test [2], -22.9%; in test [3] it was -1.45%; in test [4] it was 21.7%; in test [5], -31.8%; in test [6], 14.9%.

Regarding `C=CCCCCCCCCC(N)=O`, the growth inhibition was -12.6% in test [1]; -8.4% in test [2]; 4.15% in test [3]; -1.8% in test [4]; 13.2% in test [5]; -14.6% in test [6].

As for `OCCc1cc2ccccc2c2ccccc12`, the growth inhibition was -3.55% in test [1]; 6.75% in test [2]; -4.8% in test [3]; -11.9% in test [4]; -15.9% in test [5]; -12.9% in test [6].

For the compound `Cc1nc2ccc(-c3ccccc3)cc2nc1C`, the growth inhibition was -9.25% in test [1]; 5.7% in test [2]; -20.9% in test [3]; 4.45% in test [4]; -5.05% in test [5]; 3.7% in test [6].

Consider `O=C(O)c1cccc2cnccc12`, for which the growth inhibition in test [1] is -40.6%; in test [2] it was -17.6%; in test [3] it was -26.9%; in test [4], 1.3%; in test [5] it was -13.3%; in test [6], -8.7%.
